Measurements published in PubChem BioAssay AID488896 (Broad Institute, 2010).
The campaign covered roughly 320,000 compounds. About 3,100 (0.97%) were called active. Only a selection was taken, and actives are over-represented in it overall. Values without a mark were called inactive.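 Rule for the calls: active = mean replicate inhibition of at least 70% and a set share of replicates each scoring 70 or more; inconclusive = meets just one of the two criteria; inactive = fails both criteria.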

Each compound was assayed against Scavenger receptor class B member 1 (Mus musculus) (UniProt Q61009) (assay: mouse SR-BI DiI-HDL uptake blockers – ldlA[mSR-BI] cells, fluorescence, single point, primary screen (AID 488896;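 note: 0% = median of neutral control wells and 100% = median of positive control wells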)). Conditions: ldlA[mSR-BI] CHO cells, 3 h, at 12.5 µM, stronger effect = higher value.
Chain of Scavenger receptor class B member 1 (Mus musculus) (Q61009 whole entry, looked up): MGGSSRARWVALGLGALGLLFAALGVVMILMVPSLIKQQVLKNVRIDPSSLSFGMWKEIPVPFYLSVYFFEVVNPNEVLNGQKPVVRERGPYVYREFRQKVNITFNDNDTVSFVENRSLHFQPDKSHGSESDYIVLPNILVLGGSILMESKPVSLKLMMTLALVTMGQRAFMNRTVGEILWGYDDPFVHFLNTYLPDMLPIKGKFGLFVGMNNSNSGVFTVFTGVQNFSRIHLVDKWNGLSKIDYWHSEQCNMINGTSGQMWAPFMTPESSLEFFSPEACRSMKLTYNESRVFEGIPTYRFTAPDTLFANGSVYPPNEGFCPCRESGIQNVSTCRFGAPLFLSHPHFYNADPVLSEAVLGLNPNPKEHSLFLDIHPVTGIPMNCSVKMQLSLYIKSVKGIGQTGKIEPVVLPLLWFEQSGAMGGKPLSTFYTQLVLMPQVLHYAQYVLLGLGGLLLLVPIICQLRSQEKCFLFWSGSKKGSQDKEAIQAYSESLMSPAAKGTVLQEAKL

Structure (SMILES)	inhibition
Cc1cn(C2CC(O)C(CO)O2)c(=O)n(CCCc2ccccc2)c1=O (stereo not drawn)	2.76%
Cc1ccc(C(=O)O)c(NC=O)c1OCc1ccccc1	-19.3%
C(=N\Nc1ccc2ccccc2n1)/c1ccc2c(c1)OCO2	7.43%
CC(C)CN(C(=O)COC(=O)c1ccc2ccccc2c1)c1c(N)n(Cc2ccccc2)c(=O)[nH]c1=O	27.1%
COc1ccc(CNCCCn2cnc3c(OCc4ccccc4)ncnc32)cc1	-7.17%
COc1ccc(/C=C/C(=O)OCC(=O)N2CCN(S(=O)(=O)c3ccc(C)cc3C)CC2)cc1OC	71.9% (active)
Cc1cccc(NC(=O)c2sc(-c3ccccc3)nc2-c2ccc([N+](=O)[O-])cc2)c1	77.7% (active)
CC(C)(C)C(=O)Nc1ccc(C(=O)N/N=C/c2ccccc2OC(=O)c2ccc(Cl)cc2Cl)cc1	94.1% (active)
COc1ccc(/C(C)=N\NC(=O)c2ccc(-c3ccccc3)cc2)c(F)c1	67.1%
NS(=O)(=O)c1ccc(CCNC(=O)c2ccc(Cl)c(S(=O)(=O)N3CCCCCC3)c2)cc1	32.8%
CCc1nnc(NC(=O)c2cc(S(=O)(=O)N3CCN(CC)CC3)ccc2Cl)s1	-25.4%
O=c1[nH]c2c(c(=O)n1-c1ccccc1)CCO2	2.86%
COc1ccc(-n2c(SCC(=O)NCc3cccs3)nnc2-c2ccoc2C)cc1	-3.66%
Cc1c(NC(=O)c2cc(-c3ccc(Cl)s3)nc3ccccc23)c(=O)n(-c2ccccc2)n1C	95.8% (active)
O=C1CC[C@@H]2CC3(C[C@@H]4CCN1[C@H]24)Nc1cc([N+](=O)[O-])ccc1NC3=NC1CCCCC1 (stereo partly drawn)	1.95%
O=C(Nc1cccc(NC(=O)N2CCN(c3ccccc3)CC2)c1)N1CCN(c2ccccc2)CC1	86% (active)
CCN1CCN(c2c(Cl)cccc2NC(=O)c2ccc(Br)o2)CC1	33.7%
CCOc1cc(C=NNC(=O)CCCC(=O)NN=Cc2ccc(O)c(OCC)c2)ccc1O	7.36%
CCCCC(=O)N/N=C(\C)CC(=O)Nc1cc(Cl)ccc1OC	27.7%
O=S1(=O)CCOC[C@H](Cc2ccccc2)N1Cc1ccccc1Br	-16.4%

Structure (SMILES)	inhibition
Cc1ccccc1OCC(=O)Nc1ccc2c(c1)ncn2C	9.34%
COc1ccc(-c2c(C)cc3oc(=O)cc(-c4ccccc4)c3c2C)cc1C=O	75.1% (active)
CN1C(c2ccc(F)cc2)=CS/C1=C(/C#N)c1nnc2n1-c1ccccc1SC2	32.2%
COc1ccc2nc(NC(=O)[C@@H]3CCCN3C(=O)c3cccs3)sc2c1	14.9%
Cc1ccc(C(C)C)c(OCCSc2nc3ccccc3n2CC(=O)O)c1	-2.24%
COc1cccc(NC(=O)CN2CCN(c3nc(-c4cccc(OC)c4)cs3)CC2)c1	19.1%
COc1ccc(C(=O)Nc2ccc(N3CCC(C)CC3)cc2)cc1Br	94.5% (active)
CN(C(=O)COc1ccccc1)c1nnc(-c2ccncc2)s1	70.2% (active)
COc1ccc(CCNC(=O)COc2cc(C)cc3oc(=O)c(C)c(C)c23)cc1OC	6.42%
CCOc1ccccc1NC(=O)Nc1cc(OC)ccc1OC	76.1% (active)
CC1(C)N=C(N)NC(Nc2ccc(Cl)cc2)=N1	-10.1%
O=C(Nc1ccc(F)cc1)N1CCN(c2ccc(F)cc2)CC1	-29.4%
CCCC(O)(c1ccccc1)C(c1ccccc1)c1ccccn1 (stereo not drawn)	11.7%
O=C(COC(=O)c1cc(S(=O)(=O)N2CCCCC2)ccc1Cl)NCc1ccco1	17.2%
CCOc1ccc(/C=C(/C#N)c2nnc(N3CCOCC3)n2-c2ccccc2)cc1OC	-9.11%
COc1cccc(/C=N/Nc2cc(C)nc(-c3ccccc3O)n2)c1O	84.7% (active)
CC1(C)Cc2cccc(OCC(=O)NCc3ccccc3)c2O1	3.02%
CC1C(C)N(C(=O)CCl)c2ccccc2N1C(=O)CCl (stereo not drawn)	-12%
Cc1[nH]n(-c2ccccc2)c(=O)c1/C=N/NC(=O)c1ccoc1C	69.6%
O=C(N/N=C/c1ccccn1)c1ccc(S(=O)(=O)N2CCCCCC2)cc1	10.6%

Structure (SMILES)	inhibition
Oc1[nH]c2ccccc2c1N=Nc1c(F)c(F)c(F)c(F)c1F	15.7%
CC1CN(Cc2ccccc2)C(=S)NC1=O (stereo not drawn)	-4.96%
COc1ccc(/C=N/NC(=O)CNC(=O)c2ccc(S(=O)(=O)N3CCCC3)cc2)c(OC)c1	84.2% (active)
CC/C(=C\c1ccc(Cl)cc1)c1ccncc1	29.1%
NC(=O)C1(Nc2ccc(-c3ccccc3)cc2)CCCC1	1.01%
CCCCC(=O)Nc1nc(C)c(-c2csc(Nc3ccc(Cl)cc3)n2)s1	103% (active)
Nc1cc(=O)n(Cc2ccccc2)c(=O)n1Cc1ccccc1	0.22%
CCCCN(C)CCC(=O)Nc1ccc(Cl)cc1	-5.92%
CN(C(=O)c1cccc(NC(=O)Cc2cccc(NC(=O)C3CCCN(C(=O)C4CC4)C3)c2)c1)C1CCC1 (stereo not drawn)	31.6%
CN1CCOC1c1ccc(C2OCCN2C)cc1 (stereo not drawn)	-6.99%
CCOc1ccc(NC(=O)N2CCN(CC)CC2)cc1	-5.71%
COC(=O)c1nc2n(n1)C(c1ccc([N+](=O)[O-])cc1)C(C(=O)Nc1ccc(Cl)cc1)=C(C)N2 (stereo not drawn)	-8.37%
COc1ccc(NC(=S)NCCN2CCC(C)CC2)cc1	1.02%
Cc1nc(N)nc(Cl)c1CCC1OCCO1	-19.5%
Cc1cccc(C(=O)Nc2ccccc2N2CCN(c3ccc(F)cc3)CC2)c1	74.9% (active)
CC/C(=C(/c1ccccc1)c1ccc(OCC[N+](C)(C)C)cc1)c1ccccc1	-44.1%
FC(F)(F)c1ccc(-c2cccc3c2C2CC3CCN2Cc2ccccc2)cc1 (stereo not drawn)	-20.1%
COc1ccc(CC(=O)NC(C)c2ccc(Cl)c(Cl)c2)cc1S(=O)(=O)N1CCOCC1 (stereo not drawn)	4.63%
